# Screening data from PubChem.
# GRP78 ERSR act = inducers of ER stress response in human glioma cells | U87-MG GRP78 promoter luciferase reporter, 16 h | 420,000 tested, 0.02% active | Potency, µM, for the others: at the highest dose activation, hits mostly activators | AID 602332; note: series mostly up to about 76 µM; % of control where 0% means no effect; nearly all actives have a fitted effect of over 35% in size
#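 ERSR induction read as luciferase luminescence (Bright-Glo, 10 min at room temperature) in stably transfected human U87-MG glioma cells exposed to compounds for 16 h, using GRP78 as sensor.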
# aSyn yeast inh = alpha-synuclein toxicity inhibition in yeast; Yeast expressing alpha-synuclein, growth rescue, BacTiter-Glo, 24 h; Potency, µM (highest dose often 46.1 µM), for the others: at the highest dose growth rescue (activation), actives largely listed as activators; 370,000 tested, 0.14% active; AID 652106; note: % of control where 0% means no effect; nearly all actives have a fitted effect of over 65% in size
#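 Readout is rescue of growth in alpha-synuclein-expressing yeast, so inhibitors of toxicity appear as activators. Growth after 24 hr at 30 deg C in galactose medium is quantified by luminescence.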
# TDP-43 yeast inh = rescues yeast growth from TDP-43 toxicity; AID 652104; TDP-43 expressing yeast growth rescue, BacTiter-Glo, 24 h; 410,000 tested, 1.8% active; Potency, µM (titrated, usually from 46.1 µM), inactives show at the highest dose growth rescue (activation), actives largely listed as activators; note: % of control where 0% means no effect; nearly all actives have a fitted effect of over 50% in size
#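 In this qHTS, compounds that restore growth of yeast expressing TDP-43 appear as activators. Cells (OD600=0.02, galactose medium, raffinose-pregrown) are incubated with compound 24 hr at 30 deg C and growth is quantified by BacTiter-Glo.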
# MBNL1 CUG block = blocks human MBNL1 binding to CUG repeat RNA. Q9NR56. 280,000 tested, 0.036% active. Potency, µM (series often up to 57.5 µM), inactives show top-dose activity change, negative = inhibition, hits mostly inhibitors. AID 2675. TR-FRET MBNL1-His/biotin-(CUG)12 binding, 665/545 ratio; active = well fitted inhibition curve with a large enough effect in the signal ratio, with a control signal flat, not every such curve was filed as active; inconclusive = small, poorly fitted or top-dose-only effect, or effect the other way, or a change in a side signal; inactive = no such curve, though single readings can be large or run the other way; the % refers to the signal ratio; note: % is set by controls: 0 for no effect and ±100 for the full control effect
# Target sequence (Q9NR56 whole entry, looked up): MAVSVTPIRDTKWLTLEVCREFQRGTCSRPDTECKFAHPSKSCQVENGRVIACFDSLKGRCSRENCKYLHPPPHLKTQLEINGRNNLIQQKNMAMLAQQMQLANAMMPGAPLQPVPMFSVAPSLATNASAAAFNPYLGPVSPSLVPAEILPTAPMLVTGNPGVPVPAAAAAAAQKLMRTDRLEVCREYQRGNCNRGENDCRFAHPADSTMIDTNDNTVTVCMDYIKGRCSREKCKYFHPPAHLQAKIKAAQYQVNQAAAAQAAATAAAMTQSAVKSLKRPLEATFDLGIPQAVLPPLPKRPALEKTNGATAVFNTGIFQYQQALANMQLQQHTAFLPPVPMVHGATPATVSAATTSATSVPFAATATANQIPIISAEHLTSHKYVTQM
#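 Compound titration spanned 92 nM–58 uM against the MBNL1-His/biotin-(CUG)12 complex. After 60 min at room temperature with 5 nM streptavidin-XL665 and 0.055 ng/ul terbium anti-His, ratiometric 665/545 nm emission (Ex 340 nm) normalized to controls.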
# Abeta rescue = restores growth of yeast expressing A-beta42 peptide; AID 1347071; 410,000 tested, 0.063% active; yeast expressing A-beta42, growth rescue, OD600, 48 h; response scale: 0% DMSO, 100% iron-clioquinol control; Potency, µM (titrated, usually from 46.1 µM), hits mostly activators; note: nearly all actives have a fitted effect of over 55% in size
#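 Yeast A-beta toxicity model in growth medium with pinned compounds, 48 h at 30 C; growth read as absorbance at 600 nm. Normalized to FeCl3/clioquinol equimolar mix (positive) and DMSO (negative).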
# FUS suppressor = suppressors of FUS proteinopathy in yeast. S. cerevisiae FUS-expressing, growth rescue, OD600, 24 h. 390,000 tested, 0.24% active. AID 1347120. Potency, µM (titrated, usually from 76.6 µM), most hits filed as activators;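 note: plate controls were DMSO vehicle for no effect and reference control for full effect; nearly all actives have a fitted effect of over 55% in size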
#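 Steps: raffinose overnight preculture; dilution to OD 0.005 in 2% galactose minimal medium; compound addition (concentration series); 24hr at 30C, 99% humidity; absorbance read at 600 nm.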
# Numbers without * were called inactive; i = inactive; ? = inconclusive; . = no result shown. This is a sample that favours compounds with a hit; in the whole collection about 2% have one here. Unless noted, calls come from the whole dose curve; as a rule, active = well fitted curve in the direction sought with a large enough effect; inconclusive = small, poorly fitted or top-dose-only effect, or another doubt; inactive = no such curve, though single readings can be large; an effect the other way counts as inactive or inconclusive. Potency is the fitted concentration of half-maximal effect.
SMILES,GRP78 ERSR act,aSyn yeast inh,TDP-43 yeast inh,MBNL1 CUG block,Abeta rescue,FUS suppressor
Cc1oc(-c2ccccc2NC(=O)C2CCC2)nc1CNC(=O)c1c(F)ccc(F)c1F,-5%,.,.,.,.,.
COc1ccc([C@H]2CC(=O)C=C(c3ccc4c(c3)OCO4)C2)cc1OC,-4%,-1%,16%,.,i,i
Cc1cc(=O)c(C(=O)N(C)CCc2ccccn2)c2n1-c1ccccc1SC(c1ccsc1)C2 (configuration not stated),-4%,.,.,.,.,.
C=C(C)CNC(=S)N/N=C/C1=CCC2CC1C2(C)C (configuration not stated),-3%,-13%,18µM*,-3%,i,.
Cc1ccc(C2CC2C(=O)NNC(=S)Nc2cccc(Cl)c2)cc1 (configuration not stated),-7%,-2%,14µM*,9%,i,?
O=C(Nc1cc(C(=O)NC2CCOCC2)c2c(c1)ncn2C1CCCC1)c1ccccc1,-2%,.,.,.,.,.
CC(C)C(=O)NC(=S)/C=C1/N(C)c2ccccc2C1(C)C,-3%,-2%,35µM*,.,?,i
Brc1ccc(Oc2nsnc2N2CCOCC2)cc1,-2%,-6%,11µM*,-9%,i,i
COc1cccc(-c2ccnc(-n3ncc(C(=O)NCC4(N5CCCCC5)CCCC4)c3C)n2)c1,-5%,.,.,.,.,.
CC(C)(C)c1cc(NS(=O)(=O)c2ccc(Br)s2)no1,-3%,-15%,22µM*,0%,i,i
CCc1cc(C(=O)Nc2ccc(S(=O)(=O)NC3=NCCCCC3)cc2)sc1C,0%,-3%,-27%,.,i,25µM*
Cn1nnc2c(N3CCN(c4ccccc4F)CC3)ncnc21,-2%,.,30%,.,i,i
COc1cc2c(cc1OC)CN(C(=O)c1cccc([N+](=O)[O-])c1)CC2,-3%,?,22µM*,?,i,i
Cc1ccc2nc(-c3ccccc3C)c(CN(CC3CCCO3)C(=O)c3cccs3)cc2c1 (configuration not stated),-3%,.,.,.,.,.
C#CCOCCOCCOCCNc1nc(N2CCN(C(=O)CCCCCCCCCCNC(=O)[C@@H](CCSC)n3cc(CCO)nn3)CC2)nc(N2CCN(C(=O)CCCCCCCCCCNC(=O)[C@H]([C@@H](C)CC)n3cc(CCCCN=C(N)N)nn3)CC2)n1,-12%,-64%,5%,.,i,8.9µM*
Cc1ccccc1NC(=O)c1nc(S(C)(=O)=O)ncc1Cl,-13%,18%,10µM*,10%,i,i
O=C(Nc1c(O)c2ccccc2oc1=O)c1ccccc1Cl,-3%,.,2.5µM*,.,i,i
COC(=O)[C@@]1(OC(C)=O)CC(OC(C)=O)[C@H](OC(C)=O)[C@H](OC(C)=O)C1Br (some centres not stated),.,.,.,.,.,i
Cc1sc2ncn(CC(=O)N3CCN(c4ccccc4)CC3)c(=O)c2c1S(=O)(=O)N1CCC(C)CC1,-2%,.,-1%,.,i,25µM*
CCOC(=O)C1CC(c2ccc(Cl)cc2)=NNC1=O (configuration not stated),-3%,13%,8%,0%,i,i
CCNC(=O)Nc1cc(OC)c(OC)cc1C(=O)O,15%,0%,2%,4%,i,i
O=C(c1cccnc1)C1CCCN(Cc2ccc3c(c2)CN(C(=O)c2ccc4[nH]ccc4c2)CCO3)C1 (configuration not stated),-6%,.,.,.,.,.
CCCCCCCCc1nc(=S)[nH][nH]1,-1%,-2%,13µM*,-18%,i,i
Cc1ccc(CN2C[C@@H](Sc3nc(C)cc(C)n3)C[C@H]2C(=O)N2CCN(c3ccccc3F)CC2)cc1,-5%,.,.,.,.,.
Cc1ccc(C(=O)c2ccc(O)cc2)cc1C,5%,0%,18µM*,1%,i,i
SMILES,GRP78 ERSR act,aSyn yeast inh,TDP-43 yeast inh,MBNL1 CUG block,Abeta rescue,FUS suppressor
Cc1c(C(=O)NC2CCCC2)sc2ncnc(NCCN(C)C)c12,-5%,.,.,.,.,.
Cc1ccc(NS(=O)(=O)c2ccc3[nH]c4c(c3c2)CCCCCC4)cc1Cl,-11%,-22%,-7%,.,i,22µM*
Cc1cccc(-c2nc(CS(=O)CC(=O)NC3CCCC3)c(C)o2)c1 (configuration not stated),-3%,5.6µM*,?,0%,i,i
Cc1ccc(-c2nc3ccc(Br)cn3c2Cc2cccc(Cl)c2)cc1,0%,12%,28µM*,.,i,i
CN(C(=O)c1cnn(-c2ncc3c(n2)-c2ccccc2CCC3)c1C1CC1)C1CCOC1 (configuration not stated),4%,.,.,.,.,.
Cc1ccc(CN2C[C@H](Sc3ccccn3)C[C@H]2C(=O)Nc2ccc3sc(C)nc3c2)s1,-2%,.,.,.,.,.
COC(=O)[C@]12C[C@H](CC(=O)N3CCCC3)C(=O)N(Cc3ccco3)C1=C[C@H](C1CCCC1)O[C@@H]2C,.,.,.,.,.,i
Cc1noc(NS(=O)(=O)c2ccc(N/C=C/C(=O)c3cccnc3)cc2)c1C,3%,20µM*,-1%,?,i,i
N#CC(CC(=O)c1ccc(F)cc1)c1ccc2c(c1)OCO2 (configuration not stated),0%,11%,11µM*,-5%,i,i
COc1ccc(-n2c(-c3cnccn3)n[nH]c2=S)cc1,-1%,3.5µM*,-19%,-6%,i,i
COc1ccc(CNc2nc(NCc3ccc(OC)cc3)n(S(C)(=O)=O)n2)cc1,-4%,1%,-1%,-3%,i,i
Cc1ccc(C)n1-c1ccc(-c2ccnc(N)n2)cc1,-2%,11%,32µM*,11%,i,i
O=C(N/N=C\c1ccccc1O)c1ccccc1O,-6%,.,.,.,.,.
Cc1cc(Nc2ccccc2F)n2nc(Cc3ccc(Cl)cc3)nc2n1,-3%,.,20%,.,i,i
COc1ccc(C(=S)N2CCOCC2)cc1OC(=O)c1ccc([N+](=O)[O-])cc1[N+](=O)[O-],-10%,7%,22µM*,?,i,i
O=C(OCCN1CCN(C2CN(Cc3cn(Cc4ccc([N+](=O)[O-])cc4)nn3)S(=O)(=O)C2)CC1)c1cc2ccccc2o1 (configuration not stated),.,.,.,.,.,i
Cc1cccc(C)c1OCC(=O)NCC1COc2ccccc2O1 (configuration not stated),-4%,2%,16µM*,.,i,i
Cc1ccc(S(=O)(=O)N[C@@H](Cc2ccccc2)C(=O)CCl)cc1,-12%,-39%,3.2µM*,-13%,i,i
O=c1c2cc3cc(Cl)ccc3nc2ncn1CCc1c[nH]c2ccccc12,.,.,.,.,.,i
O=C(O)/C=C/c1ccc([N+](=O)[O-])o1,5%,9%,10µM*,?,i,i
O=C(NCc1nc2ccccc2[nH]1)C1=C[C@H](c2ccccc2)C[C@H](OCc2ccc(CO)cc2)O1,3%,3%,22%,6%,i,i
